Drawing on PubChem BioAssay AID493085 (Broad Institute, 2011), this text covers outcome for 109 compounds.

In all, about 2,400 compounds went through this assay and about 360 (15%) were called active. Inconclusive results (about 5%) are left out.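 How the source made its calls: active means falling-signal curve with half-maximal concentration at or below ten times the top tested dose; inconclusive means flat fit at 30 to 70% inhibition, or poor fit; inactive means signal rise, flat within 30%, or potency beyond limit.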 Not all results are given here. Results with a measured potency or affinity are listed apart.

This assay is described as follows: dox-induced RFP signal loss in R4-3T3 cells – cell-based, NIH3T3 R4, HSE-GFP and Tet-On RFP, cherry-pick, set 3, dose response (AID 493085).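 Further: cells heat shocked 2 h at 42 °C with doxycycline to induce reporters.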 Particulars: NIH3T3 R4 HSE-GFP/Tet-RFP reporter, fluorescence, 48 h; series mostly up to 19.5 µM.
On to `OC1(c2ccc(Br)cc2)CCN(Cc2cccc(Br)c2)CC1`, for which the compound was classed as inactive.
As for `Cn1ccnc1SCC(=O)N(C1CCCCC1)C1CCCCC1`, the compound was called inactive.
In the case of `COc1cc(C(=O)N(C)C2CCCN(Cc3ccccc3F)C2)cc(OC)c1OC` (centres undefined), the result was inactive.
As to `CS(=O)(=O)N(CC(=O)O)c1ccc(C23CC4CC(CC(C4)C2)C3)cc1`, the call was inactive.
As for `O=C(CCC1CCCNC1)c1ccccc1` (centres undefined), the entry is “inactive”; as for `CC(=O)c1cnn(-c2c(Cl)cc(Cl)cc2Cl)c1C`, “inactive”.
As for `CC(C)Oc1ccc(C(=O)O)cc1`, the entry is “inactive”; as for `NC(=O)c1ccsc1NC(=O)C1CCCCC1`, “inactive”; as for `COC(=O)c1cccc(N2C(=O)C3CC=CCC3C2=O)c1` (centres undefined), “inactive”.
For `O=C(N/N=C/c1ccc(F)cc1)c1ccc(OCc2ccccc2)cc1` the value was “inactive”; for `COc1ccc(C(=O)Nc2ccccc2C(=O)N/N=C/c2ccc(O)c(OC)c2)cc1`, “inactive”.
`O=C(N/N=C/c1cc([N+](=O)[O-])ccc1O)c1ccncc1`: the compound was called inactive.
As for `CCOc1cc(N2CCOCC2)c(OCC)cc1NC(=O)c1cc(-c2ccco2)nc2ccccc12`, the entry is “inactive”; as for `COC(=O)[C@H](C)NC(=O)NCCC1=CCCCC1`, “inactive”; as for `Cc1ccc(C(=O)/C=C/Nc2ccccn2)cc1`, “inactive”.
As for `COC(=O)c1nn(-c2cccc(C(F)(F)F)c2)c(=O)cc1Sc1ccccn1`, the entry is “inactive”.
Turning to `CCCCOc1ccc(C2C(=O)N(C3CCCCC3)CC(=O)N2CC2CCCO2)cc1` (centres undefined), the compound was classed as inactive.
For `CCOC(=O)c1c(C)[nH]c(C2=NNC(=Nc3cccc(Cl)c3)SC2)c1C` the value was “inactive”; for `CC(C)(C)N=C1NN=C(c2ccc(Cl)cc2)CS1`, “inactive”; for `CC(C)(C)c1ccccc1NC(=O)NC1CCN(Cc2c(F)cccc2Cl)CC1`, “inactive”.
Regarding `COc1ccccc1NC1=C(Cl)C(=O)N(C2CCCCC2)C1=O`, the compound was called inactive.
Turning to `CCOC(=O)Cc1csc(NC(=O)c2sc3nc4ccc(CC)cc4cc3c2N)n1`, the call was inactive.
As for `O=C1c2ccccc2C(O)N1c1ccccc1` (centres undefined), the entry is “inactive”.
As to `Cc1ccnc(N2CCCC(C(=O)NCc3cccs3)C2)n1` (centres undefined), the result was inactive.
For `O=C(O)CCn1cc(/C=C2\NC(=S)N(c3ccccc3)C2=O)c(-c2ccc(Br)cc2)n1` the value was “inactive”; for `Cc1noc(C)c1COc1ccc(C(=O)OCC(=O)Nc2c(C)n(C)n(-c3ccccc3)c2=O)cc1`, “inactive”.
With `COc1cccc(CNc2ccc(S(N)(=O)=O)cc2)c1OC`, the compound was called inactive.
For `COc1cc(/C=C/c2nc(N)nc(-c3ccccc3O)n2)cc(OC)c1OC` the value was “inactive”; for `CN=c1scc(-c2ccccc2F)n1/N=C/c1ccc[nH]1`, “inactive”.
On to `Cc1cc(C)c(NC(=O)CSc2nnc(-c3ccncc3)n2Cc2ccco2)c(Cl)c1`, for which the compound was called inactive.
For `CCOc1ccc(NCc2nnc(SCc3ccccc3Cl)n2-c2ccccc2)cc1` the value was “inactive”; for `CCc1ccccc1-n1c(SCC(=O)Nc2ccc3c(c2)OCCO3)nc2[nH]ncc2c1=O`, “inactive”.
Turning to `CCOC(=O)Cn1c(CN2CCN(c3cccc(Cl)c3)CC2)nc2c1c(=O)[nH]c(=O)n2C`, the compound was called inactive.
As for `CCCCn1c(=O)n(CC(=O)Nc2c(CC)cccc2CC)c(=O)c2c1nc(CO)n2CCC`, the entry is “inactive”; as for `Cc1[nH]n(-c2ccccc2)c(=S)c1C=Nc1cccc([N+](=O)[O-])c1`, “inactive”.
For `CCOc1ccc(/C(O)=C2/C(=O)C(=O)N(CCCn3ccnc3)C2c2cccs2)cc1Cl` (centres undefined), the result was inactive.
With `Cc1ccc(S(=O)(=O)N2CCN(C(=O)c3cccc(F)c3)CC2)cc1`, the outcome was inactive.
`O=C(O)c1cc(-c2cccc3ccccc23)nc2ccccc12`: the result was inactive.
Turning to `Cc1nc(NC(C)c2ccccc2)sc1C(=O)Nc1ccccc1` (centres undefined), the compound was called inactive.
For the compound `CC(C)Sc1nc2sccc2c(=O)n1-c1ccccc1`, the result was inactive.
For `COc1cccc(C(=O)Nc2ccc(NC(=O)C3CC=CCC3C(=O)O)cc2)c1` (centres undefined) the value was “inactive”; for `CC(C)CN(CC(C)C)C(=S)NC1CCCCC1`, “inactive”; for `O=[N+]([O-])c1ccc(N2CCN(Cc3ccc4c(c3)OCO4)CC2)nc1`, “inactive”.
As for `Cc1c(C(=O)NCc2ccc3c(c2)OCO3)sc2nc(-c3ccccc3)cn12`, the entry is “inactive”.
For `COc1cc(C(=O)Nc2ccccc2NC(=O)c2cc(OC)c(OC)c(OC)c2)cc(OC)c1OC`, the result was inactive.
As for `O=C(NCc1ccc2c(c1)OCO2)c1cc2c(s1)CS(=O)(=O)C2`, the outcome was inactive.
For `COc1ccccc1NC(=O)c1ccc([N+](=O)[O-])o1` the value was “inactive”; for `Cc1cccc(NC(=O)CN2C(=O)N/C(=C/c3cc(C)n(C(C)C)c3C)C2=O)c1`, “inactive”; for `CCn1c(COc2ccc(C)cc2)nnc1SCC(=O)Nc1ccc2c(c1)OCCO2`, “inactive”.
For `COc1ccccc1Nc1nc(NCCCN(C)C)nc(N)c1[N+](=O)[O-]` the value was “inactive”.
For `CCN(C(=O)Cn1c([N+](=O)[O-])cnc1C)c1ccccc1` the value was “inactive”; for `CC(C)(C)c1cnnn1-c1ccc(C(=O)CCl)cc1`, “inactive”.
Regarding `CC1(C)CC(=O)C2=C(C1)N(c1ccc(F)cc1)C(=O)CC2c1ccccc1` (centres undefined), the compound was called inactive.
As for `O=C(COC(=O)c1cnccn1)Nc1ccc(Cl)cn1`, the entry is “inactive”.
Turning to `Cc1cc(C(=O)COC(=O)C2CC2)c(C)n1-c1ccc(F)cc1`, the call was inactive.
As to `Cc1cc(C(=O)CSc2nnc3ccccn23)c(C)n1-c1ccccc1`, the result was inactive.
For `COc1ccc(C(=O)CSc2nc(C)cc(=O)[nH]2)cc1C` the value was “inactive”.
Take `CC1C=Cc2ccccc2N1C(=O)c1ccccc1` (centres undefined): the compound was called inactive.
As for `O=C(OCCN1CCN(c2ncc(C(F)(F)F)cc2Cl)CC1)c1ccc(Cl)cc1`, the entry is “inactive”.
`CCN1CCN(c2cc(C)c3cc(NC(=S)N4CCCC(C)C4)ccc3n2)CC1` (centres undefined): the compound was classed as inactive.
On to `COc1cccc(CC2(CO)CCN(S(=O)(=O)c3ccc(OC)cc3OC)CC2)c1`, for which the call was inactive.
As for `CC(C)CC(C(=O)Nc1cccc(O)c1)N1C(=O)c2ccccc2C1=O` (centres undefined), the entry is “inactive”; as for `COCCN(C(=O)COC(=O)/C=C/c1ccc(C(F)(F)F)cc1)c1c(N)n(Cc2ccccc2)c(=O)[nH]c1=O`, “inactive”.
As for `Cc1ccccc1OCC(=O)Nc1ccc([N+](=O)[O-])cc1`, the entry is “inactive”; as for `Cc1ccccc1OCC(=O)OCC(=O)c1ccc(-c2ccccc2)cc1`, “inactive”; as for `CN(Cc1ccccc1)C(=O)CCn1c(=O)oc2ccccc21`, “inactive”.
As for `Cc1ccc(S(=O)(=O)NC(C)(C)CSc2nncn2N)cc1`, the entry is “inactive”.
For the compound `CC1(C)C=C2C(=NN(c3ccccc3)C(N)=C2C#N)CO1`, the compound was called inactive.
Regarding `O=C(CCl)Nc1ccccc1C(=O)c1ccccc1`, the compound was called inactive.
As for `Fc1ccc(-n2cc(CNCCc3ccccn3)c(-c3ccccc3Cl)n2)cc1`, the entry is “inactive”; as for `O=C(CN1CCN(C(=O)c2ccccc2)CC1)Nc1ncc(Br)cc1Br`, “inactive”.
`O=C(OCc1cc(=O)n2cc(Br)ccc2n1)C1COc2ccccc2O1` (centres undefined): the call was inactive.
As for `COc1ccc(CN(CCCN2CCOCC2)C(=O)Nc2cccc(Cl)c2)cc1OC`, the entry is “inactive”.
As for `CCOC(=O)Cc1cnc(NC(=O)c2ccccc2)s1`, the entry is “inactive”; as for `CCOC(=O)c1sc(NC(=O)Nc2ccccc2F)nc1C`, “inactive”.
Turning to `CN1CCN(c2ccc(NC(=O)c3ccc4ccccc4c3)cc2)CC1`, the outcome was inactive.
For `COc1ccc(C(C)NC(=S)NC2CCCCC2)cc1OC` (centres undefined) the value was “inactive”.
Turning to `COc1ccc(C(C(=O)NC2CCCCC2)N(C(=O)CCl)c2cccc(Cl)c2)cc1` (centres undefined), the compound was called inactive.
Regarding `Cc1ccc(Cn2c(=N)n(CC(=O)c3ccccc3)c3ccccc32)cc1`, the call was inactive.
For `CCCCSC1=C(C#N)C(c2ccccc2C)CC(=O)N1` (centres undefined) the value was “inactive”; for `O=C(CCc1ccccc1)Nc1cccc([N+](=O)[O-])c1`, “inactive”; for `Cc1nc(-c2ccc(Cl)cc2)sc1C1(C)CC(c2ccc(Cl)cc2)=NO1` (centres undefined), “inactive”.
With `CN(C)c1nc(OCCNC(=O)COc2ccc(Cl)cc2Cl)nc(N(C)C)n1`, the compound was classed as inactive.
Consider `Cc1cccc(C(=O)NC2CCN(C(=O)Nc3ccc(F)cc3)CC2)c1`, for which the compound was classed as inactive.
For `C[n+]1c(/C=C/c2ccc3c(c2)OCO3)ccc2ccccc21` the value was “inactive”; for `CCc1cc(C(=O)NCC(C)(C)N2CCOCC2)sc1C`, “inactive”.
For `CCOC(=O)c1ccc(NC(=O)NS(=O)(=O)c2ccc(C)cc2)cc1` the value was “inactive”; for `CCOc1ccc(NC(=O)c2cccnc2C(=O)O)cc1`, “inactive”; for `N=C1C(c2nc3ccccc3[nH]2)=C(O)CN1c1ccc(CC(=O)O)cc1`, “inactive”.
`O=C(O)c1ccc(N2C(=O)CC(N3CCN(c4cccc(C(F)(F)F)c4)CC3)C2=O)cc1` (centres undefined): the outcome was inactive.
As for `O=C(NNc1nc2ccccc2s1)Nc1ccccc1`, the outcome was inactive.
As for `COc1ccccc1Nc1ccc2nonc2c1[N+](=O)[O-]`, the entry is “inactive”.
Turning to `Cn1ccnc1Sc1cc(NCCCO)c([N+](=O)[O-])c2nonc12`, the result was inactive.
As for `COc1ccc(NC(=S)Nc2ccc(Oc3ccccc3)cc2)cc1`, the entry is “inactive”; as for `Cc1c(O)ccc2c(CC(=O)N[C@@H](Cc3ccc(O)cc3)C(=O)O)cc(=O)oc12`, “inactive”; as for `Cc1cc(=O)oc2c(C)c(OC(C)C(=O)NCCCN3CCOCC3)ccc12` (centres undefined), “inactive”.
On to `Cc1cc(NC(=O)COc2coc(CN3CCN(c4ccccc4F)CC3)cc2=O)no1`, for which the result was inactive.
For `CCOC(=O)c1cc(C#N)c(NCc2ccccc2)nc1C` the value was “inactive”.
In the case of `Cc1ccc(S(=O)(=O)CCC(=O)Nc2ccc(Br)cc2)cc1`, the result was inactive.
For `O=C(O)c1cc(S(=O)(=O)Nc2ccc3c(c2)OCCO3)c(Cl)cc1Cl` the value was “inactive”.
As for `COc1ccc(OC)c(NC(=S)NCc2cccnc2)c1`, the entry is “inactive”.
As for `CCc1ccc(-c2nc(CS(=O)CC(=O)NCc3cccnc3)c(C)o2)cc1` (centres undefined), the entry is “inactive”; as for `COc1ccc(OC)c(NC(=O)CSc2nc3ccccc3cc2Cc2ccccc2)c1`, “inactive”.
Take `COc1ccc(N(CC(=O)NCc2ccc(F)cc2)C(=O)Cn2nnc(-c3ccc(C)o3)n2)cc1OC`: the outcome was inactive.
Take `O=C(Cn1cnc2c(nnn2Cc2ccc(Cl)cc2)c1=O)N1CCCc2ccccc21`: the compound was called inactive.
Turning to `CCN(c1ccccc1)S(=O)(=O)c1ccc(Cl)c(C(=O)N(CC2CCCO2)C2CCS(=O)(=O)C2)c1` (centres undefined), the outcome was inactive.
`O=C(O)c1csc(-c2ccccc2)n1`: the outcome was inactive.
For `Cc1cc(C(=O)CN2CCC(C)CC2)c(C)n1-c1ccccc1F` the value was “inactive”; for `Cc1cc(/C=C2\SC(=S)N(Cc3ccco3)C2=O)c(C)n1-c1ccccc1`, “inactive”.
